A short description of experiment [1]: qHTS Validation Assay to Find Inhibitors of Chronic Active B-Cell Receptor Signaling (AID 485345; active = well fitted curve in the direction sought with a large enough effect in the main read-out, with a control signal flat, not every such curve was filed as active). Summed up: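 TMD8 ABC-DLBCL cells with dox-inducible green luciferase–IκBα fusion and red native luciferase; compounds 46 uM–3 nM, 4 h at 37C with doxycycline in 0.5% FBS IMDM. Green/red ratio normalized to basal and 10 uM MG-132.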
On the technique in general: qHTS replaces the single test concentration by a dilution series.

Experiment [2] has as its target Beta-2 adrenergic receptor (Homo sapiens) (UniProt P07550). Briefly: qHTS validation assay of beta-arrestin-biased ligands of beta2-adrenergic receptor (AID 485366). An outline of the steps:
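Agonism was measured as beta-arrestin recruitment to recombinant beta2-AR, releasing tTA to drive luciferase. Cells were exposed for 18 hr at 37 degrees C to a series up to 46 microM. %Activity from corrected luminescence gave concentration-response curves.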

Experiment [3] concerns the target ATP-dependent 6-phosphofructokinase (Trypanosoma brucei brucei) (UniProt O15648). Nature of the experiment: qHTS Validation Assay to Find Inhibitors of T. brucei phosphofructokinase (AID 485368). Also: potency is read from the fitted curve at half-maximal effect. Summed up: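 ADP-Glo luminescence, two-step: residual ATP depleted, then ADP converted to ATP for luciferase. Enzyme 1.25 nM, F6P 0.5 mM, ATP 0.1 mM, pH 8.0 TEA buffer, 45 min RT. Curves fitted and classed by quality and efficacy.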

A short description of experiment [4]: Quantitative high throughput screen for delayed death inhibitors of the malarial parasite plastid, 96 hour incubation (AID 488745). Also: nearly all actives have a fitted effect of over 70% in size. Also: potency is read from the fitted curve at half-maximal effect. Summed up: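 Decreased firefly luciferase luminescence indicates inhibited growth of reporter-integrated P. falciparum after two generations (96 h, 37 C, 5% CO2). Infected erythrocytes at 0.1% parasitemia, 2% hematocrit, in Albumax-supplemented RPMI 1640.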

Experiment [5] in a line: Quantitative high throughput screen for delayed death inhibitors of the malarial parasite plastid, 48 hour incubation (AID 488752). Also: nearly all actives have a fitted effect of over 65% in size. Also: potency is read from the fitted curve at half-maximal effect. Summed up: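 One-generation (48 h) growth assay: a decrease in luciferase signal from an integrated reporter in P. falciparum-infected red cells (0.1% parasitemia, 2% hematocrit) after compound exposure at 37 C indicates parasite inhibition.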

Experiment [6] concerns the target Thioredoxin reductase 1, cytoplasmic (Rattus norvegicus) (UniProt O89049). Nature of the experiment: qHTS Assay for Substrates of Mammalian Selenoprotein Thioredoxin Reductase 1 (TrxR1) (AID 488772).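 Also: series mostly up to about 57 µM; a drop in NADPH fluorescence below the no-compound background marks a TrxR1 substrate.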 Summed up:
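In this dual-purpose format, potential substrates are identified from the first fluorescence read after selenite addition, not from the 8-minute delta. Rat enzyme is preincubated with NADPH and then with compound at ~22 deg C.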

Experiment [7] shares this target. Nature of the experiment: qHTS Assay for Inhibitors of Mammalian Selenoprotein Thioredoxin Reductase 1 (TrxR1) (AID 488773). Also: nearly all actives have a fitted effect of over 40% in size. Also: potency is read from the fitted curve at half-maximal effect. Conditions: Potency: inhibition. Summed up: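 Inhibition is scored from the loss of NADPH fluorescence between first and last reads of an 8-min kinetic run. Selenite (400 uM) was the substrate, added after 15 min compound preincubation at room temperature.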

The target of experiment [8] is Flap endonuclease 1 (Homo sapiens) (UniProt P39748). Nature of the experiment: qHTS Validation Assay for the Inhibitors of Human Flap endonuclease 1 (FEN1) (AID 488816). Also: potency is read from the fitted curve at half-maximal effect. An outline of the steps: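 Steps: add FEN1 (10 nM reagent) or buffer only; pin compounds; hold 15 min at room temperature; start with substrate, 50 nM final; read at 0 and 15 min; correct, normalize and fit a four-parameter Hill curve.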

Experiment [9] concerns the target Chromobox protein homolog 1 (Homo sapiens) (UniProt P83916). Nature of the experiment: qHTS Validation Assay for Inhibitors of HP1-beta Chromodomain Interactions with Methylated Histone Tails (AID 488953). Also: nearly all actives have a fitted effect of over 50% in size. Also: potency is read from the fitted curve at half-maximal effect. Summed up:
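AlphaScreen proximity signal from streptavidin donor and nickel chelate acceptor beads (final 10 ug/mL) after 30 min dark incubation. Compounds had 30 min at room temperature with preformed complex of 50 nM HP1-beta and 50 nM b-H3(1-18)K9me3 in PBS pH 7.4 with 0.01% Tween-20.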

For experiment [10], the target named is M-phase phosphoprotein 8 (Homo sapiens) (UniProt Q99549). Briefly: qHTS Validation Assay for Inhibitors for MPP8 Chromodomain Interactions with Methylated Histone Tails (AID 488949).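 Also: 50 nM MPP8 with 50 nM peptide preformed then compounds added for 30 min; AlphaScreen signal from MPP8 chromodomain bound to biotinylated H3K9me3 peptide; top concentration of the series differs between compounds; nearly all actives have a fitted effect of over 55% in size.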 Summed up: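 50 nM MPP8 + 50 nM b-H3K9me3 peptide, PBS pH 7.4/0.01% Tween-20, 30 min RT; + cpd 30 min RT; + AlphaScreen donor/Ni-chelate acceptor beads 10 ug/mL final, 30 min dark; luminescence read.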

Results filed as inconclusive are left out. Calls of active or inactive are those of the source. Unless noted, calls follow the shape of the dose curve; as a rule, active = well fitted curve in the direction sought with a large enough effect; inconclusive = small, poorly fitted or top-dose-only effect, or another doubt; inactive = no such curve, though single readings can be large; an effect the other way counts as inactive or inconclusive.

Sequence of Chromobox protein homolog 1 (Homo sapiens) (P83916 whole entry, looked up): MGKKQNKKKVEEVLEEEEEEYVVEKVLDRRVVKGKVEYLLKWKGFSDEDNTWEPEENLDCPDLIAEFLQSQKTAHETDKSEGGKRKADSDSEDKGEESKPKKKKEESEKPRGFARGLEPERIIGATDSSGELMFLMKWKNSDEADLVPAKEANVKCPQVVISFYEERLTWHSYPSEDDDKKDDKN
Sequence of ATP-dependent 6-phosphofructokinase (Trypanosoma brucei brucei) (O15648 whole entry, looked up): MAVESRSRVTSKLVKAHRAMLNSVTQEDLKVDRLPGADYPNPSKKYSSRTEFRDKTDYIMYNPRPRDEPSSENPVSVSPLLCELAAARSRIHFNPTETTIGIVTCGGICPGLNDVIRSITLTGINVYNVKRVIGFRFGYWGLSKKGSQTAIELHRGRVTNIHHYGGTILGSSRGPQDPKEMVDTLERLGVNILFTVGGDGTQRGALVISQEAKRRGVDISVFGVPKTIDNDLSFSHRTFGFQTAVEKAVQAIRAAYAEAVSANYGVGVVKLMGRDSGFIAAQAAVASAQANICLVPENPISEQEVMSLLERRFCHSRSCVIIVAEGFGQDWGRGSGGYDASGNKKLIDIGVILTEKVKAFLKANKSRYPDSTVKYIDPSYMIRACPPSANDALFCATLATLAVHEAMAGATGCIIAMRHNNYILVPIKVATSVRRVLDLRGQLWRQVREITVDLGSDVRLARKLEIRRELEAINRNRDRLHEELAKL
Sequence of Beta-2 adrenergic receptor (Homo sapiens) (P07550 whole entry, looked up): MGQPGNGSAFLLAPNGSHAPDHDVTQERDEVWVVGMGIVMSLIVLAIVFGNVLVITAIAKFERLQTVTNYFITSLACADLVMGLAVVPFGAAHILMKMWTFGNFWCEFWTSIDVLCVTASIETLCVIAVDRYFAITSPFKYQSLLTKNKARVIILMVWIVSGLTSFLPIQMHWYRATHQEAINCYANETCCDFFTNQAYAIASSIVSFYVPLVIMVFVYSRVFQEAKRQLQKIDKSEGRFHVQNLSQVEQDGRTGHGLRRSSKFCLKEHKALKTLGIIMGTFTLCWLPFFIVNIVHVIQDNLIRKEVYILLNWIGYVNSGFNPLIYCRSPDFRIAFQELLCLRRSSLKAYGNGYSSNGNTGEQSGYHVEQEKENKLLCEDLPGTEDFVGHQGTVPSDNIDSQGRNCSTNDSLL
Sequence of Thioredoxin reductase 1, cytoplasmic (Rattus norvegicus) (O89049 whole entry, looked up): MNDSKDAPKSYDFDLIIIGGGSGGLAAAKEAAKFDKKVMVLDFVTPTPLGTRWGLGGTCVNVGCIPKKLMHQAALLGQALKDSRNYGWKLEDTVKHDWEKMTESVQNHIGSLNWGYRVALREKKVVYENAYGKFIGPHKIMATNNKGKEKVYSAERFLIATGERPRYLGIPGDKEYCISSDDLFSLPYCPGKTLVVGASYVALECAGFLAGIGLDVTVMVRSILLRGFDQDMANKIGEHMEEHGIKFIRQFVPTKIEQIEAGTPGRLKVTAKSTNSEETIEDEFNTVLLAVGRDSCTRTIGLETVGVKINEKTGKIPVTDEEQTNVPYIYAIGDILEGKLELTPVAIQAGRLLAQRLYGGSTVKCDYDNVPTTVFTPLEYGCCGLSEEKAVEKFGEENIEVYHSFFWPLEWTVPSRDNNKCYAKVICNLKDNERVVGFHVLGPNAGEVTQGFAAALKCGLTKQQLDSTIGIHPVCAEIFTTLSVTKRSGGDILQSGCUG
Sequence of M-phase phosphoprotein 8 (Homo sapiens) (Q99549 whole entry, looked up): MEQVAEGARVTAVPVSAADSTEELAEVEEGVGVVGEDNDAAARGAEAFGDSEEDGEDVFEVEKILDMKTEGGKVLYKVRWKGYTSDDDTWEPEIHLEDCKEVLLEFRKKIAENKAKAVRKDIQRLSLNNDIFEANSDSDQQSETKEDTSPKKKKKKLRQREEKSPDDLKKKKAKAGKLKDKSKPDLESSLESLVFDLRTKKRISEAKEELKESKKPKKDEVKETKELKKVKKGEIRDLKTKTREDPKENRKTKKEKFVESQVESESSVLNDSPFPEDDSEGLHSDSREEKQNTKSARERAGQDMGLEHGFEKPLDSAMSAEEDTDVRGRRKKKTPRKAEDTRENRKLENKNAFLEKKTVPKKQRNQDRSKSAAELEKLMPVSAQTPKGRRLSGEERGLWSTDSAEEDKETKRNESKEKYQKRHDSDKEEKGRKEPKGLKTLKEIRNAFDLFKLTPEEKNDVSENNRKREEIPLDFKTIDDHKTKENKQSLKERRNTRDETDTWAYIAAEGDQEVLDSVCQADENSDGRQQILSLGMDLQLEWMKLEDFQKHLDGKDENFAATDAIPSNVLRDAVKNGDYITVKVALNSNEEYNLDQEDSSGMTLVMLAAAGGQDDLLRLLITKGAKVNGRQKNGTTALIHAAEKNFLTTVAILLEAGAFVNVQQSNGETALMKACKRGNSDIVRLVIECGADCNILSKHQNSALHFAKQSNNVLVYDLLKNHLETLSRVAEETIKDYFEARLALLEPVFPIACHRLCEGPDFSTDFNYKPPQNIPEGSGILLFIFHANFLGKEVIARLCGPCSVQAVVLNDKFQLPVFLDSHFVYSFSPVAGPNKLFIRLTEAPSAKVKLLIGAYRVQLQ
Sequence of Flap endonuclease 1 (Homo sapiens) (P39748 whole entry, looked up): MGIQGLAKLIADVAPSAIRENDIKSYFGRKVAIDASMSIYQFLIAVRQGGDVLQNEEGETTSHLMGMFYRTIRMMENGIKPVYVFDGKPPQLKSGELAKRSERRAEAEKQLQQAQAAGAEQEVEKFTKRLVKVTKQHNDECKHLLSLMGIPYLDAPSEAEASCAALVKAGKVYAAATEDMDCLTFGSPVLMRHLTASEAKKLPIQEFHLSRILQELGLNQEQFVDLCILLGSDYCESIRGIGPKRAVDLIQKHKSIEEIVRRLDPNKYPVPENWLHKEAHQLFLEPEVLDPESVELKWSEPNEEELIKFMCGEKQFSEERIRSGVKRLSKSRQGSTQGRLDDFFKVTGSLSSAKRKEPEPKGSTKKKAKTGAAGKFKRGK

In the case of `CC(CCc1ccccc1)NC(C)C(O)c1ccc(O)cc1` (stereo not given), the compound was called inactive in experiment [1], in experiment [2] and in experiment [6]. For the same compound, the Potency entry in experiment [3], in experiment [4], in experiment [5], in experiment [7], in [8] and in experiment [9] was “inactive” throughout.

Take `CC(O)(CS(=O)(=O)c1ccc(F)cc1)C(=O)Nc1ccc(C#N)c(C(F)(F)F)c1` (stereo not given): the result in experiment [1], in [2] and in experiment [6] was inactive. Besides, the Potency result in [3], in experiment [7], in experiment [8] and in experiment [9] was “inactive” in each case.

As for `c1ccc(C2CC2)c(OCC2=NCCN2)c1`, the compound was called inactive in experiment [1], in experiment [2] and in [6]. For the same compound, the Potency entry in experiment [3], in [4], in experiment [5], in experiment [7] and in experiment [8] was “inactive” throughout.

On to `CCC1(C2=NCCN2)Cc2ccccc2O1` (stereo not given), for which the outcome in [1], in experiment [2] and in [6] was inactive. Further, the Potency entry in experiment [3], in experiment [4], in [5], in experiment [7], in experiment [8] and in experiment [9] was “inactive” each time.

For `COc1ccccc1N1CCNCC1`, the outcome in [1], in experiment [2] and in [6] was inactive. Also, the Potency result in experiment [4], in experiment [5], in experiment [8] and in experiment [9] was “inactive” each time.

Turning to `C[C@@H]1O[C@@H](O[C@H]2C[C@@H](O)[C@]3(CO)[C@H]4[C@H](O)C[C@]5(C)[C@@H](C6=CC(=O)OC6)CC[C@]5(O)[C@@H]4CC[C@]3(O)C2)[C@H](O)[C@H](O)[C@H]1O`, the outcome in experiment [1], in experiment [2] and in experiment [6] was inactive. Also, the Potency result in experiment [3], in experiment [4], in [5], in experiment [7], in experiment [8] and in [9] was “inactive” throughout.

On to `CC12CC3CC(C)(C1)CC(N)(C3)C2`, for which the Potency entry in [8] was “inactive”.

On to `O=c1[nH]c2ccccc2n1C1CCN(CCCC(c2ccc(F)cc2)c2ccc(F)cc2)CC1`, for which the result in [2] and in experiment [6] was inactive. The Potency result in [3], in [7] and in [8] was “inactive” throughout. For the same compound, the Potency in [4] is 10.4 µM (active); in experiment [9], 35.5 µM (active).

`CC(COc1ccccc1)N(CCCl)Cc1ccccc1` (stereo not given): in experiment [8], the Potency result was “inactive”. Moreover, the Potency in [9] is 0.0095 µM (active).

In the case of `Fc1ccc(C(OCCN2CCN(CCCc3ccccc3)CC2)c2ccc(F)cc2)cc1`, the result in experiment [2] and in experiment [6] was inactive. Moreover, the Potency entry in [3], in [4], in experiment [7] and in [8] was “inactive” each time. The Potency in experiment [9] was 39.8 µM (active).

In the case of `Cc1cc2c(C(C)C)c(O)c(O)c(C=O)c2c(O)c1-c1c(C)cc2c(C(C)C)c(O)c(O)c(C=O)c2c1O`, the Potency in experiment [7] is 15 µM (active); in [8], 11.9 µM (active); in experiment [9] it was 10 µM (active).

For the compound `CCC1C(=O)OCC1Cc1cncn1C` (stereo not given), the Potency entry in [8] is “inactive”.

With `COC[C@H]1OC(=O)c2coc3c2[C@@]1(C)C1=C(C3=O)C2CCC(=O)[C@@]2(C)C[C@H]1OC(C)=O` (stereo not given in full), the result in experiment [2] and in experiment [6] was inactive. Further, the Potency result in [3], in [8], in experiment [10] and in experiment [9] was “inactive” in each case. Besides, the Potency in experiment [4] is 8.28 µM (active); in [7] it was 11.9 µM (active).

Consider `C=C(C)[C@H]1Cc2c(ccc3c2O[C@@H]2COc4cc(OC)c(OC)cc4[C@@H]2C3=O)O1`, for which the outcome in [2] and in experiment [6] was inactive. The Potency result in experiment [5], in experiment [7] and in experiment [8] was “inactive” throughout. For the same compound, in [9], the Potency was 35.5 µM (active).

`CCOC(=O)c1ncn2c1CN(C)C(=O)c1cc(F)ccc1-2`: the Potency result in experiment [8] is “inactive”.

For `CC[N+](C)(C)c1cccc(O)c1`, in [4], the Potency was 0.0059 µM (active).

Regarding `OCCN1CCN(CCCN2c3ccccc3Sc3ccc(C(F)(F)F)cc32)CC1`, the Potency in [4] is 3.29 µM (active); in experiment [5], 9.28 µM (active); in experiment [9] it was 0.006 µM (active).

Take `CN1C[C@H](CNC(=O)OCc2ccccc2)C[C@@H]2c3cccc4c3c(cn4C)C[C@H]21`: the compound was classed as inactive in experiment [2] and in experiment [6]. Also, the Potency entry in experiment [3], in experiment [7] and in experiment [8] was “inactive” each time. The Potency is 3.29 µM (active) in experiment [4], 7.38 µM (active) in [5] and 44.7 µM (active) in experiment [9].

As to `COc1ccc(Cc2nccc3cc(OC)c(OC)cc23)cc1OC`, the Potency result in experiment [4], in [5] and in [8] was “inactive” in each case. Besides, the Potency in experiment [9] was 0.006 µM (active).

Regarding `Clc1cccc(N2CCNCC2)c1`, the Potency result in experiment [5] is “inactive”.

On to `O=c1[nH]cc(F)c(=O)[nH]1`, for which the results for the Potency in experiment [4] and in experiment [5] were 9.28 µM (active) and 10.4 µM (active), respectively. The Potency result in [8] is “inactive”.

`CC(C)C(=O)Nc1ccc([N+](=O)[O-])c(C(F)(F)F)c1`: the Potency entry in [9] was “inactive”.

On to `COc1cc2c(c(OC)c1OC)-c1ccc(OC)c(=O)cc1[C@@H](NC(C)=O)CC2`, for which the Potency entry in [8] and in experiment [9] was “inactive” each time.

Turning to `O=c1[nH]c2ccccc2n1CCCN1CCC(n2c(=O)[nH]c3cc(Cl)ccc32)CC1`, the compound was called inactive in experiment [2] and in experiment [6]. Moreover, the Potency in experiment [4] is 1.17 µM (active); in [5], 10.4 µM (active). In addition, the Potency result in experiment [7] was “inactive”.

As to `O=c1c(O)c(-c2ccc(O)c(O)c2)oc2cc(O)cc(O)c12`, the Potency in [3] is 6.75 µM (active); in experiment [4], 10.4 µM (active); in experiment [8], 2.38 µM (active).

Take `CC[C@@H](CO)NC(=O)[C@@H]1C=C2c3cccc4c3c(cn4C)C[C@H]2N(C)C1`: the call in experiment [2] and in experiment [6] was inactive. Also, the Potency result in [3] is “inactive”. Moreover, the Potency in [7] was 10.6 µM (active).

On to `CN(C)C(=O)C(CCN1CCC(O)(c2ccc(Cl)cc2)CC1)(c1ccccc1)c1ccccc1`, for which the Potency in [4] is 7.38 µM (active); in experiment [5], 8.28 µM (active).

In the case of `CCn1cc(C(=O)O)c(=O)c2ccc(C)nc21`, the Potency result in experiment [4] and in experiment [5] was “inactive” throughout.

`CNCCC(Oc1ccc(C(F)(F)F)cc1)c1ccccc1` (stereo not given): the Potency result in [3] and in experiment [9] was “inactive” throughout.

Regarding `c1ccc2c(c1)OCC(C1=NCCN1)O2` (stereo not given), the compound was called inactive in [2] and in experiment [6]. In addition, the Potency entry in experiment [4], in [5], in [8], in [10] and in experiment [9] was “inactive” in each case. In addition, the Potency in experiment [7] was 7.52 µM (active).

On to `CC[N+](CC)(CC)CC`, for which the Potency in experiment [4] was 4.15 µM (active). Further, the Potency entry in experiment [8] was “inactive”.

Regarding `Cc1ccc(S(=O)(=O)N[C@@H](CCCCN)C(=O)CCl)cc1`, the compound was classed as inactive in experiment [2] and in experiment [6]. For the same compound, the Potency result in experiment [5] and in [9] was “inactive” each time.

For the origin of these results see PubChem BioAssay (NCATS).
